# According to the supplement of paper PMC3334620:
# The full ranking holds about 33,000 sequences; the median of “E-score (-0.5 to 0.5)” is about -0.0059, and the highest 2% start at about 0.26. Many of the other results were omitted from the sample, so the highest values are more common in it than they were.
# Molecular target: T1, Cin5 (UniProt P40917)
# T1 sequence: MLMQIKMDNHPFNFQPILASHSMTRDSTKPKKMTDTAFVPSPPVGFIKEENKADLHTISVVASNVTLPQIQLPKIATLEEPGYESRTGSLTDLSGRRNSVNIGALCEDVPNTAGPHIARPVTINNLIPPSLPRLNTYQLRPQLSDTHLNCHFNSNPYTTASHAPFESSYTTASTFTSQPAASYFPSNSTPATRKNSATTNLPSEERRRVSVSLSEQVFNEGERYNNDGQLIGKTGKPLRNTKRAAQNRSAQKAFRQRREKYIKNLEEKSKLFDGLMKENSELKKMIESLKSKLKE
# Experiment: PBM E-score (8-mer binding enrichment) (E-score (-0.5 to 0.5)); higher = stronger / more preferred TF binding
# Conditions: protein concentration: 100 nM; construct: GST-full length
# Procedure: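 Universal 'all 10-mer' protein binding microarrays (Agilent AMADID 015681) probed with GST-tagged S. cerevisiae TFs (full-length or DBD) made by in vitro transcription/translation (PURExpress), about 100-200 nM. Bound TF was detected with fluorescent anti-GST. Each ungapped 8-mer (which stands for itself and its reverse complement) is scored by the PBM enrichment score (E-score), a modified Wilcoxon-Mann-Whitney statistic from -0.5 to +0.5, computed with the Universal PBM Analysis Suite. Scale: above 0.35 generally sequence-specific binding.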
row,Sequence,PBM E-score
1,AGCGAGCC,-0.0601
2,GTATTCGA,-0.0476
3,TGATGGCA,-0.112
4,CTTAGTAC,0.0461
5,CGCGTCGA,0.0758
6,CCTGCAAG,-0.215
7,ATTACGTG,0.423
8,TGATGTAA,0.329
9,CCACTTAC,0.303
10,CTACCCTA,-0.101
11,ACTACCAG,-0.086
12,CTGCTTTC,0.058
13,GGTTGCTA,-0.0578
14,GGGACCAC,-0.174
15,ACGTAAGT,0.25
16,GGTAACCA,-0.151
17,CAATACAG,0.0431
18,GGCTGCAA,-0.0216
19,AGGCTTAC,0.258
20,AGGCTTAG,0.0724
21,AAGGCTGG,-0.277
22,AAAAATTA,0.227
23,AACATTAT,0.261
24,ATTGGCGG,-0.0494

row,Sequence,PBM E-score
1,CTCGCAAA,-0.0438
2,ATAGTAAT,0.358
3,ACAGTTGG,0.016
4,AGTATATC,0.126
5,CTGACTAA,0.36
6,CTCTGGCC,-0.234
7,ATGGCAAT,0.113
8,ATTTAATA,0.295
9,ACAAATTG,0.248
10,ATAATCGA,0.178
11,ATAAGAAA,0.156
12,GCTCCCGA,-0.217
13,GTCTAGCA,-0.0616
14,GAACAATA,0.229
15,ACGTCATG,0.228
16,CTCTATTA,0.0158
17,GGCTTTTA,-0.223
18,AAAGAGCG,0.0467
19,AATTATCA,0.251
20,CTTAGTGA,0.0718
21,CATTTTAC,0.263
22,CTCTACAC,-0.0485
23,GTTATGAA,0.159
24,AAAGTTGC,0.0362

row,Sequence,PBM E-score
1,CACTATAA,-0.0724
2,ATGCTTGA,0.133
3,AACTGTCT,0.0125
4,CAATTGGC,0.165
5,GTTACGGA,-0.122
6,ATTATGCA,0.118
7,AATACCTC,0.0347
8,TAAGCTGA,0.267
9,CCCATTCA,0.214
10,ACCGCCGC,-0.101
11,CGTATTAG,0.109
12,ATTCTTAG,-0.0605
13,AATATTGC,0.235
14,AATCTAAT,0.0853
15,CAATCCCG,0.259
16,CCATATGA,-0.0136
17,CGGAAATA,0.33
18,ACCCGATA,-0.0171
19,CCGGCTTC,0.0218
20,CTCAGCAA,0.0669
21,AACAAATG,0.0424
22,CGGTTTGA,-0.0691
23,TGGTAACA,-0.0163
24,AGTTGAAA,-0.0098

row,Sequence,PBM E-score
1,CGTAAGGC,-0.0166
2,CTTAATAA,0.267
3,GCACTTAC,0.112
4,TGACATCA,0.356
5,ATGATTTA,0.268
6,ATAAAGTG,0.149
7,AGACAGAT,0.277
8,CCGCATAA,0.283
9,CTGGACGA,-0.129
10,AAATATCA,0.179
11,AGCGGGCG,-0.0666
12,GTTATAGA,-0.0531
13,GAACAAAC,0.226
14,ATATTAAA,0.35
15,AAAAATCT,0.0604
16,ATATCGAC,0.249
17,AAGAGAAA,-0.0461
18,GTAGCTTA,0.279
19,CTTAATAC,0.191
20,CGCGGTAC,-0.0212
21,GCTATGTA,-0.0403
22,ATGGAATA,0.322
